A selection: hits, their analogues and other compounds. The true share with any hit is near 2.7%.
pAkt inh – Akt phosphorylation inhibition; Neuro2A IGF-stimulated pAkt S473 HTRF, 20 min; stronger effect = lower value; activity change, % for hits at 50 µM; actives 0.32% (n = 360,000); AID 651550; in the data active means activity change below about -80%; inconclusive means mostly about -51% to -80%; further: on the % scale 0 is the no-effect control and ±100 the full control effect
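Single-point screen (50 µM final compound) in Neuro2A cells stimulated 20 min with 6 nM IGF at 37 deg C. After lysis, Ser473-phosphorylated Akt read by HTRF (ex 330 nm, em 615/665 nm) as the 665/615 ratio.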
gsp antag – antagonists of gsp mutant (McCune-Albright syndrome); gsp-mutant cells, cAMP HTRF, 30 min; Potency, µM (top dose mostly 76.9 µM), for the others: top-dose activity change, negative = inhibition, hits mostly inhibitors; actives 0.4% (n = 340,000); AID 624288; calls by dose curve; cell line not stated here;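 further: intracellular cAMP measured with PDE inhibitor Ro 20-1724 present during compound exposure; potency means the concentration at half of the fitted maximal effect; on the % scale 0 is the no-effect control and ±100 the full control effect; nearly all actives have a fitted effect of over 65% in size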
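HTRF cAMP read-out (cAMP-d2 plus anti-cAMP antibody-K in lysis buffer, 30 min RT). Before lysis, cells are exposed to compounds with […] for 30 min at 37C in DPBS containing Ca/Mg, BSA and Tween 20.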
ClpP mod – qHTS Assay for Activators of ClpP; actives 1.9% (n = 340,000); ATP-dependent Clp protease proteolytic subunit (Bacillus subtilis (strain 168)), P80244; Potency, µM (highest dose often 57.5 µM), inactives show at the top dose activity change, negative = active; purified B. subtilis ClpP, FRET peptide cleavage, 20 min; AID 651965, 2013; active means well fitted falling curve with a large enough effect; inconclusive means small, poorly fitted or top-dose-only effect; inactive means no such curve, though single readings can be large or run the other way; further: potency means the concentration at half of the fitted maximal effect; the source files actives as falling curves though it sought activators and does not explain the sign; nearly all actives have a fitted effect of over 65% in size
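ClpP 10 microg/mL final, pH 8 Tris/KCl buffer with BSA, glycerol, Tween-20; compound pinned in; FRET-FV substrate; RT 20 min; Ex320/Em430; ΔFRET vs ADEP 5.8 microM, DMSO, no enzyme.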
RXFP1 antag – antagonists of human relaxin receptor RXFP1. AID 1259400. actives 0.59% (n = 350,000). activity change, negative = inhibition, % at 57.5 µM. HEK293-RXFP1, relaxin-stimulated cAMP HTRF, 30 min; stronger effect = lower value;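 active means activity change of -60% or lower, but not beyond a set lower limit; inconclusive means change between -60% and -40%, or beyond the set limit; inactive means change above -40%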; further: on the % scale 0 is the no-effect control and ±100 the full control effect
Target sequence (Q9HBX9 whole entry, looked up): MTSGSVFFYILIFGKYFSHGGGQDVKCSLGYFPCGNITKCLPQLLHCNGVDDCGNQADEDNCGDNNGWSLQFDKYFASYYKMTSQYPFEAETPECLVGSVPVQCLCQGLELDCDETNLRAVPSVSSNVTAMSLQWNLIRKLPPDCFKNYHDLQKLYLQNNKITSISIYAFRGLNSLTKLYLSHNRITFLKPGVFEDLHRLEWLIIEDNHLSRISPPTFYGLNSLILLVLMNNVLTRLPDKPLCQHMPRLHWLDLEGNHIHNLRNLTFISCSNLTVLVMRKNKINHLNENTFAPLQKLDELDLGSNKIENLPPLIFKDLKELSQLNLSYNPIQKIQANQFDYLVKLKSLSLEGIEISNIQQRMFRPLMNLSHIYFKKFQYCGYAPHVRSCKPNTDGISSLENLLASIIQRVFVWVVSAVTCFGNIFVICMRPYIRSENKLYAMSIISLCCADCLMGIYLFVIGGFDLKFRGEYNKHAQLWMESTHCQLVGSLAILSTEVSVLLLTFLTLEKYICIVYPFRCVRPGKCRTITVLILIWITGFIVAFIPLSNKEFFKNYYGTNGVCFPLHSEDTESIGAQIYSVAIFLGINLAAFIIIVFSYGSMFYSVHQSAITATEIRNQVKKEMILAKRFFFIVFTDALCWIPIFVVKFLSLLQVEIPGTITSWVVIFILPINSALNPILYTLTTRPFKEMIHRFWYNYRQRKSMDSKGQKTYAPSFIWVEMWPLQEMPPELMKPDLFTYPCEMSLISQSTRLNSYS
RXFP1 ag – agonists of human relaxin receptor RXFP1. Q9HBX9. HEK293T-RXFP1 cAMP TR-FRET, 30 min; response scale: percent of porcine relaxin response, buffer zero. Potency, µM (top dose mostly 57.5 µM), without a hit: at the top dose activation, most hits filed as activators. actives 0.3% (n = 370,000). AID 2676; active means well fitted activation curve with a large enough effect; inconclusive means small, poorly fitted or top-dose-only effect; further: potency means the concentration at half of the fitted maximal effect; on the % scale 0 is the no-effect control and ±100 the full control effect; nearly all actives have a fitted effect of over 60% in size
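cAMP rise read by TR-FRET after 30 min, 37C compound exposure (up to 58 uM) in RXFP1-transfected HEK293 cells with Ro 20174 present. EC50 from Hill-equation fits, with 29 nM porcine relaxin as 100% and buffer as basal.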
gsp agonist – activates gsp, the McCune-Albright syndrome mutation. Potency, µM (series often up to 76.9 µM), without a hit: top-dose activation (cAMP increase), hits mostly activators. AID 624287. gsp mutant cells, cAMP HTRF, 30 min. actives 0.13% (n = 340,000); active means well fitted activation curve with a large enough effect; inconclusive means small, poorly fitted or top-dose-only effect, or another doubt; inactive means no such curve, though single readings can be large or run the other way; cell line not stated here;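 further: phosphodiesterase inhibitor Ro 20-1724 added with compounds to block cAMP breakdown; potency means the concentration at half of the fitted maximal effect; nearly all actives have a fitted effect of over 60% in size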
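Cells stably selected in G418 were plated at 2000/well, grown 16-24 hr, then given compounds in DMSO with the PDE inhibitor […] (300 uM solution added) for 30 min at 37C; cAMP was read by HTRF.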
Numbers without * were called inactive; i = inactive; ? = inconclusive; nt = not tested or not shown; [ ] = remark or other dose.

SMILES	pAkt inh	gsp antag	ClpP mod	RXFP1 antag	RXFP1 ag	gsp agonist
CCS(=O)(=O)Nc1ccc(C2=NN(C(=O)c3ccco3)C(c3cccc(F)c3)C2)cc1 (configuration not stated)	i	22µM*	-13%	-20	0%	-17%
O=C(NCc1ccc2c(c1)OCO2)c1cccc(S(=O)(=O)N2CCCC2)c1	i	-1%	2%	4	-1%	?
CC(C(=O)c1ccccc1)[n+]1cccc(Cl)c1 (configuration not stated)	nt	nt	1%	nt	nt	nt
Cc1cc(C)cc(OCC(=O)N(Cc2ccc(N(C)C)cc2)C2CCS(=O)(=O)C2)c1 (configuration not stated)	i	-18%	22µM*	-4	-2%	5%[15.4 µM]
Nc1ccc(-c2cc3ccccc3[nH]2)cc1	nt	nt	4%	nt	nt	nt
COC(=O)c1coc(-c2ccc(OC)cc2)c1C(=O)OC	i	-2%	32µM*	nt	-2%	6%
CCc1cc2c(CN3CCN(CCO)CC3)cc(=O)oc2cc1O	-106%*	2%	14µM*	-6	-3%	26%
O=c1oc2cc(OCc3nn[nH]n3)ccc2c2c1CCCC2	i	-7%	24%	-2	3%	0%
CC1CCC2C(=O)N(c3ccc(Cc4ccncc4)cc3)C(=O)C2C1 (configuration not stated)	i	-23%	nt	-21	2%	3%[15.4 µM]
Cc1ccc(-c2noc(C3CCCN(C(=O)c4ccccc4Br)C3)n2)cc1 (configuration not stated)	i	45µM*	-1%	6	0%	-14%
O=[N+]([O-])c1ccc2sc(SCc3nc4ccccn4c3Br)nc2c1	nt	nt	nt	nt	2%	nt
Cc1ccc2nc(-c3cccc(N)c3)oc2c1	i	1%	14µM*	8	1%	1%
Cc1ccc(OCC(=O)NNc2c3ccccc3nc3ccccc23)cc1	i	28µM*	-5%	-67*	1%	1%
OC[C@@H]1CN(Cc2cccnc2)C[C@H](n2cnc3c(N4CCCC4)ncnc32)O1	i	nt	2%	nt	nt	nt
CC(=O)C(Sc1nc(-c2ccccc2Cl)nc2c1c(=O)n(C)c(=O)n2C)C(=O)N(C)C (configuration not stated)	nt	nt	1%	0	15%	nt
CCCCn1c(=NC(=O)c2cccnc2)c(C(=O)OCC)cc2c(=O)n3ccccc3nc21	i	-10%	?	-19	8%	-4%
CCOC(=O)c1c(-c2ccc(OC)cc2)cn2ccccc12	i	7%	4%	9	1%	-40%
Cc1ccc2nc(SCC(=O)Nc3ccccc3N3CCOCC3)c(C#N)cc2c1	i	-6%	-2%	8	21%	22µM*
CC(OC(=O)c1snc(C(=O)NC2CCCCC2)c1N)C(=O)NC(C)(C)C (configuration not stated)	i	-8%	28µM*	7	0%	1%
COCCn1c(-c2ccc(OC(F)(F)C(F)C(F)(F)F)cc2)nc2c1c(=O)[nH]c(=O)n2CC(C)C (configuration not stated)	i	-6%	28µM*	-5	2%	27%
Cc1nn(CCc2nn[nH]n2)c2nc(-c3ccc(Br)cc3)cc(C(F)(F)F)c12	i	-2%	nt	3	14µM*	65%[15.4 µM]
O=C(COC(=O)CCC(=O)c1ccc(F)cc1)NCc1ccccc1Cl	i	5%	nt	8	nt	2%
O=S(=O)(c1ccccc1)n1cc(-c2cccc3nccn23)c2ccccc21	i	nt	-8%	nt	nt	nt
CNC(=S)N(CCc1c(C)[nH]c2ccc(C)cc12)Cc1cccnc1	i	-4%	1%	nt	-2%	-9%
Cc1nc(N2CCN(S(=O)(=O)c3ccccc3)CC2)c2cc(-c3ccccc3)sc2n1	i	-4%	28µM*	-16	4%	16%
SMILES	pAkt inh	gsp antag	ClpP mod	RXFP1 antag	RXFP1 ag	gsp agonist
O=C(O)c1ccccc1C(=O)c1ccc(N2CCCC2)c([N+](=O)[O-])c1	i	-13%	nt	-5	-3%	11%[15.4 µM]
COc1ccc2[nH]c3c(=S)nc[nH]c3c2c1	i	16%	nt	9	16µM*	39%[15.4 µM]
CS(=O)(=O)N1CCN(C(=O)c2cc(-c3cccs3)nc3ccccc23)CC1	i	4%	11µM*	6	3%	-6%
CC(=O)N1c2nc(-c3ccco3)nn2C2(CCCCC2)[C@@H]2CCCC[C@@H]21	nt	nt	1%	-26	1%	nt
C=CCc1c(C)nc2c(C(=O)O)cnn2c1C	i	-10%	32µM*	-4	1%	?
O=C(c1ccc2c(c1)OCO2)N1CCC2(CC1)Oc1ccc(F)cc1C(=O)C21CC(c2ccccc2)=NO1 (configuration not stated)	i	-14%	-4%	nt	0%	15%
O=C(CSc1nnc(-c2cccnc2)n1CCN1CCCCC1)Nc1cccc(Cl)c1	i	1%	16µM*	2	3%	0%
CCNc1nc(NCC)nc(NC(N)=S)n1	i	4%	28µM*	-30	0%	13%[15.4 µM]
CCN1C(=O)C(CC(=O)NC)N(NC(=O)c2ccccc2)C1=S (configuration not stated)	i	-12%	25µM*	-4	-3%	15%[15.4 µM]
Nc1ccc2c3c(cccc13)C(=O)N(c1ccccc1)C2=O	i	11%	-15%	-8	14%	-8%[15.4 µM]
COc1ccc(C(=O)c2cn(Cc3cccc(C)c3)c3cc4c(cc3c2=O)OCCO4)cc1OC	nt	nt	-1%	-81*	1%	nt
COc1ccc2c(c1)-c1nc(NC(=O)c3ccccc3F)sc1CC2	nt	nt	35µM*	10	5%	nt
O=C(Nc1nc2ccccc2s1)c1ccc(OCC2CCCO2)cc1 (configuration not stated)	i	32µM*	-17%	-35	1%	12%
COc1ccc(CN2CCN(c3ncnc4sc5c(c34)CCCC5)CC2)cc1F	nt	nt	-12%	-19	0%	nt
COc1cc(/C=C(\NC(=O)c2ccccc2)C(=O)NC(C(=O)O)c2ccccc2)cc(OC)c1OC (configuration not stated)	i	7%	-7%	nt	-1%	nt
COc1cccc(CNC(=O)Cn2cc3c(n2)-c2c(oc(C(=O)N4CCCC4)c2C)CC3)c1OC	nt	nt	0%	0	5%	nt
O=C(CCC1N=C2c3ccccc3N=C(SCC(=O)NCC3CCCO3)N2C1=O)NCc1ccc(F)cc1 (configuration not stated)	nt	6%	4%	-69*	29%	?
Cc1csc[n+]1CC(=O)c1ccccc1	nt	nt	-3%	nt	nt	nt
C(=C\c1cccc2ccccc12)/c1nnc(-c2cccs2)o1	i	-10%	28µM*	7	4%	20%
O=C(O)C1CSC2(c3ccc4c(c3)OCCO4)CCC(=O)N12 (configuration not stated)	-115%*	-5%	1%	4	1%	-18%

Source: PubChem (National Center for Advancing Translational Sciences (NCATS))
